Source: PubChem BioAssay (several laboratories)
Bim-Mcl-1: human Bim-Mcl-1 interaction inhibition. Q07820. Bead-based flow cytometry, Bim peptide-Mcl-1 binding. inhibition, % at 10 µM. 190,000 tested, 0.1% active; in the data active = inhibition above about 40%;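 note: 0% = no compound tracer wells and 100% = peptide blocker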
Mcl1-Bid inh: disrupts binding of human Mcl-1 to Bid peptide | Q07820 | TR-FRET Mcl-1/Bid-Dy647 peptide binding, 1536-well | inhibition, % at 21.7 µM | 220,000 tested, 0.97% active;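 active = compounds that cut the binding signal by more than half at the single screening dose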;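 note: His-tagged Mcl-1 with europium anti-His antibody binding Bid BH3 peptide; 0% = Mcl-1 plus peptide wells and 100% = peptide-only wells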
eIF4E-4G inh: eIF4E/eIF4G interaction inhibition in translation initiation | inhibition, % at 21.7 µM | P63073+Q04637 | 220,000 tested, 0.37% active | AID 782 | TR-FRET eIF4E-eIF4GI(517-606) binding, 2 h;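 note: 0% = full FRET control wells and 100% = background wells lacking eIF4GI fragment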
Mcl1 Noxa PPI: disrupts binding of human Mcl-1 to Noxa peptide. TR-FRET Mcl-1/Noxa peptide binding, 2 h. 220,000 tested, 1.5% active. inhibition, % at 21.7 µM. Q07820;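 active = compounds that cut the protein-peptide binding signal by more than 50% relative to plate controls in a single-dose test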;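 note: His-tagged Mcl-1 with rhodamine Noxa BH3 peptide and terbium anti-His antibody; 0% = Mcl-1 plus Noxa peptide wells and 100% = peptide-only wells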
NCF1 inh: inhibitors of human p47phox binding; AID 1274; inhibition, % at 24.7 µM; 220,000 tested, 0.53% active; p47phox/p22phox peptide binding, fluorescence polarization, 2 h; P14598;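 note: 0% = p47phox with labelled peptide and 100% = labelled peptide alone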
14-3-3 Bad inh: disrupts binding of bovine 14-3-3 zeta to phospho-Bad peptide. P63103. TR-FRET 14-3-3zeta/Dy647-pBad peptide displacement, 1 h. inhibition, % at 21.7 µM. 220,000 tested, 0.71% active;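 active = inhibition above about 70%, limit read from the data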;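 note: 0% = full 14-3-3 plus peptide FRET controls and 100% = background without 14-3-3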
* = called active by the depositor; . = not tested or not shown; [ ] = dose if it differs, or a comment. Hits are enriched below; roughly 3.3% of the tested compounds scored in any of these assays.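 Rule for the calls, unless noted: active = inhibition above about 30% (limit read from the data); inactive = the rest.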

SMILES	Bim-Mcl-1	Mcl1-Bid inh	eIF4E-4G inh	Mcl1 Noxa PPI	NCF1 inh	14-3-3 Bad inh
Nc1ncncc1-c1ccc([N+](=O)[O-])cc1	0.0	-9.3	6.2	3.3	-6.6	-7.4
CC(=O)Oc1cc2c3c(c1)/C(=C1/SC(=S)NC1=O)C(=O)N3C(C)(C)C=C2C	.	-41.1	-4.3	51.0*	6.1	-5.6
CN1CCN(C(=O)CSc2nc(-c3cccs3)ccc2C#N)CC1	-1.0	-8.5	2.2	55.9*	-34.0	1.2
COC(=O)c1cnc(N2CCCN(S(=O)(=O)c3ccc(C(F)(F)F)cc3)CC2)nc1C(F)(F)F	.	-17.3	-3.2	-2.5	-7.0	-6.6
CNC(=O)/C(C#N)=C/c1c(N(Cc2ccccc2)Cc2ccccc2)nc2c(C)cccn2c1=O	90.0*	30.4	7.7	-2.6	-6.4	15.4
O=C(NCc1ccccc1)c1ccc2c(=O)[nH]c3c(C(=O)NCC4CCCO4)sc(=S)n3c2c1 (centres undefined)	0.0	-35.2	6.3	63.5*	-39.4	-17.3
CN(CCc1ccccn1)C(=O)CCC1CCCN(C(=O)c2ccsc2)C1 (centres undefined)	1.0	-45.0	0.4	9.6	2.0	-5.2
CCn1c(=S)[nH]c2scc(-c3cccs3)c2c1=O	-6.0	-50.8	-5.9	13.3	1.6	-2.7
O=C(C(c1ccccc1)c1ccccc1)N1CCOCC1	-1.0	-23.8	-9.4	-8.0	-10.4	-3.0
CN(C)/C=C/C1=CC(=O)CC(C)(C)C1	1.0	-33.7	4.3	-3.8	-6.0	-14.3
COc1ccc2c(c1)nc(SCC(=O)c1ccc(Br)s1)n2C	-1.0	-0.1	-4.2	19.7	-12.5	84.0*
O=C(CCl)Nc1cc2[nH]c(=O)[nH]c2cc1Br	3.0	-16.9	2.1	50.6*	3.0	-4.2
CCCCNC(=O)c1ccc(S(=O)(=O)c2ccc(Cl)cc2)c(NC(C)=O)c1	-1.0	-6.5	4.5	10.7	-1.5	72.2*
COc1cc(C(=O)NNC(=O)C2CC=CCC2C(=O)O)cc(OC)c1OC (centres undefined)	-6.0	-26.9	30.5*[fluorescence artefact?]	4.8	-5.2	1.4
CCOC(=O)C1(Cc2ccc(Cl)cc2)CCN(C(=O)c2cscn2)CC1	0.0	-11.9	0.5	16.7	-12.9	3.3
CCOC(=O)CN1C(=O)C(Sc2n[nH]c(-c3ccc(O)cc3)n2)CCc2ccccc21 (centres undefined)	-2.0	-12.4	3.0	5.6	-0.9	-13.7
COc1ccc(CN(CCO)CCO)cc1[N+](=O)[O-]	-4.0	49.6	4.6	34.2	-11.7	59.0
Nc1cc(C(=O)N/N=C/c2cccc([N+](=O)[O-])c2)n[nH]c1=O	.	-55.2	1.0	20.4	-17.9	-3.4
Cc1ccc(-n2nc3ccc(NC(=O)c4ccco4)cc3n2)cc1	0.0	66.2*	-19.8	0.7	-6.7	43.5
O=C1C(c2c(O)[nH]c3ccccc23)=Nc2ccccc21	0.0	-0.8	0.5	5.2	93.1*	1.8
Cc1ccc(N2C(=O)c3ccccc3C2C(=O)c2ccc(C)c(C)c2O)cc1 (centres undefined)	.	-11.2	1.2	-3.1	-10.4	3.4
CC(=O)c1ccc(N2CCN(c3ccc(C(N)=O)cc3[N+](=O)[O-])CC2)cc1	-1.0	-20.8	-0.5	14.4	-12.2	-0.9
CSc1cccc(NC(=O)CCCOc2ccc(Cl)cc2Cl)c1	-5.0	2.0	-5.4	-7.5	-10.2	4.3
O=C(NCC1CCCO1)c1ccc2c(=O)n(-c3ccc(F)cc3)c(=S)[nH]c2c1 (centres undefined)	48.0*	-48.8	-2.8	-11.6	-0.9	-3.3
COc1ccc(NC(=O)C(Cl)=C(Cl)Cl)cn1	3.0	5.7	1.5	15.8	-7.7	-2.4
SMILES	Bim-Mcl-1	Mcl1-Bid inh	eIF4E-4G inh	Mcl1 Noxa PPI	NCF1 inh	14-3-3 Bad inh
COc1ccc(N2CCC(CNC(=O)Nc3cccc(OC)c3)C2)cc1 (centres undefined)	-1.0	-99.8	.	89.0*	-11.6	.
Cc1cc(C)c2nc3sc(C(=O)N4CCOCC4)c(N)c3cc2c1	.	-111.5	-0.2	65.2*	-14.2	16.6
CC(=O)NC(=S)Nc1ccc(-c2nc3ccc(C)cc3s2)cc1	0.0	-36.9	-27.3	5.6	-35.2	-9.1
CCCn1c(CN2CCN(c3cccc(Cl)c3)CC2)nc2c1c(=O)n(C)c(=O)n2C	0.0	-14.8	5.1	6.9	-10.5	4.3
O=C(Cc1c(Cl)cccc1Cl)OCC(=O)N1CCc2ccccc2C1	-4.0	78.3*	4.5	5.7	-1.8	2.6
O=c1cc(CO)oc(C(Nc2ccccn2)c2ccccc2Cl)c1O (centres undefined)	0.0	6.7	5.2	45.0	-10.1	4.5
Cc1cc(C)n2nc(C(=O)NCc3ccccc3)cc2n1	-7.0	-0.4	30.1*	-1.8	-5.9	-10.0
O=C(NC(=S)Nn1cnc2c(cnn2-c2ccccc2)c1=O)c1ccccc1	-4.0	-109.7	3.4	-31.0	-24.7	-10.6
O=c1[nH]c2c(s1)C(c1ccc(O)cc1)C1C3CCC(C3)C1S2 (centres undefined)	0.0	48.2	3.3	54.5*	-10.5	4.8
Cc1ccc(-n2nnnc2C(Cl)(Cl)c2nnnn2-c2ccc(C)cc2)cc1	-9.0	-29.7	14.6	53.3*	-1.9	15.7
FC(F)(F)c1cccc(NC(=S)N(CCCN2CCCC2)Cc2cccn2Cc2ccc(Cl)cc2)c1	-4.0	-36.9	0.6	6.2	35.4*	12.2
CN1CCCN(Cc2nc(-c3cccc(C(F)(F)F)c3)no2)CC1	31.0	-0.3	1.2	23.8	-1.2	-2.0
N/C(=N\N=C\c1ccnc2ccccc12)SC1CC(=O)N(c2ccc(Br)cc2)C1=O (centres undefined)	-3.0	28.1	9.0	36.4	-7.7	10.0
NCC(c1ccccc1)c1c[nH]c2ccccc12 (centres undefined)	47.0*	-34.3	1.9	6.6	-13.7	-10.2
Cn1cncc1C(=O)c1ccccc1	.	-10.5	1.9	10.6	-8.0	-3.6
O=c1oc(-c2ccco2)nc2ccccc12	-3.0	4.7	2.0	28.9	5.3	-15.1
NC(=O)C(=CNc1nc(-c2ccc(Cl)c(Cl)c2)cs1)C(N)=O	.	-35.3	12.3	73.3*	11.9	25.6
CCOC(=O)/C(=C/C1=CC(=C/N(C)C)/C(=O)O1)C(C)=O	.	-30.0	5.4	6.1	-25.3	-12.9
COc1ccc(C(=O)Nc2ccc(C(=O)OCC(=O)c3cccc4ccccc34)cc2)cc1	44.0*	-7.0	5.1	15.1	-4.8	6.7
CC(NCc1ccccc1)C1COc2ccccc2O1 (centres undefined)	-3.0	60.0*	4.8	.	0.5	48.3
CCCOc1ccc(NC(N)=O)cc1OCCC	-2.0	-34.6	0.1	-0.4	31.3*	4.3
Cc1cc2ncn(/N=C/c3ccc([N+](=O)[O-])s3)c2cc1C	-1.0	26.4	1.2	87.3*	-9.6	3.6
COC(=O)c1cccc(NC(=S)NC(C)C)c1	-2.0	-17.3	1.6	9.6	.	-6.8
CCC1CCCCN1C(=O)CCc1nnc(Cc2cc(OC)ccc2OC)o1 (centres undefined)	.	-2.6	0.8	-24.1	3.3	4.7
CCSc1nc2sc3c(c2c(=O)[nH]1)CCCC3	-1.0	-4.5	-3.2	8.7	-58.4	-1.6
c1ccc2oc(-c3csc(NCC4CCCO4)n3)cc2c1 (centres undefined)	0.0	-43.8	4.4	8.5	-5.3	-7.7
N#Cc1ccc(Cl)cc1NC(=O)CSc1nc2nc(-c3cccs3)cc(C(F)(F)F)c2c(=O)[nH]1	.	11.9	30.9*	45.7	-20.6	38.9
